The nature of assay [1]: liver-stage malaria parasite load reduction – cell-based, known kinase inhibitor set, luminescence, hepatoma host viability (AID 624392).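 Further: infected cells incubated roughly two days before readout.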 Particulars: Plasmodium liver stage in hepatoma cells, luciferase luminescence, concentration not given here; liver cell % of control: measured here: host liver cell viability; parasite % of control: stronger effect = lower value.
The nature of assay [2]: altered dexamethasone sensitivity, NF-kB reporter, cell-based, luciferase, IL-1B stimulus (AID 624486).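 On percent of negative control (+Dex): 100% = mean signal of vehicle control wells on the plate.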 To be noted: IL-1B + dexamethasone, luminescence; percent of negative control (+Dex): actives lie on both sides, concentration not given here; z-score: measured here: IL-1B alone, no Dex.
The nature of assay [3]: C. elegans survival during P. aeruginosa infection – whole organism (AID 651566).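 Further: tested at 14 µM; sign flipped so higher z means a lower ratio.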 Particulars: C. elegans killed by P. aeruginosa, survival ratio.
Assay [4] in a line: pro-inflammatory signaling induction in mouse macrophages – cell-based, murine, luminescence (AID 652131). Particulars: murine macrophage pro-inflammatory reporter, stronger effect = higher value.
Assay [5] has as its target Cellular tumor antigen p53 (Homo sapiens) (UniProt P04637). Briefly: GFP-p53 level modulators in HPV16+ cells – imaging, known kinase inhibitor set, EGFP/DsRed ratio (AID 1053116).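 Further: cells exposed to compounds for 24 h at 37 °C before reading.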 Particulars: GFP-p53 stability, stronger effect = higher value; EGFP object count: measured here: GFP-p53 positive objects count.
Assay [6] in a line: inducers of IRF3 signaling, differentiated THP-1 – cell-based, PMA-stimulated THP-1, luminescence (AID 1053176). Particulars: PMA-differentiated THP-1, IRF3 reporter luminescence; stronger effect = higher value.
Assay [7] is described as follows: MELAS cybrid and Rieske KO viability enhancers – cell-based, MELAS cybrids, Rieske KO mouse fibroblasts, CellTiter-Glo, primary screen (AID 1508586;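 active means mean z-score across replicates of 1.96 or higher in either the MELAS or the Rieske mutant cell line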;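 further: z relative to plate mean and SD of compound and empty wells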). Particulars: low glucose. Background: ATP-based viability assays read luminescence as a measure of living cells.
Setting [8] is: MELAS cybrid survival, CellTiter-Glo 48 h, stronger effect = higher value.
The mark [9] stands for this setting: Rieske KO mouse fibroblast survival, CellTiter-Glo 72 h.

The source made the active and inactive calls. Unless noted, how the calls were made is not given here.

Sequence of Cellular tumor antigen p53 (Homo sapiens) (P04637 whole entry, looked up): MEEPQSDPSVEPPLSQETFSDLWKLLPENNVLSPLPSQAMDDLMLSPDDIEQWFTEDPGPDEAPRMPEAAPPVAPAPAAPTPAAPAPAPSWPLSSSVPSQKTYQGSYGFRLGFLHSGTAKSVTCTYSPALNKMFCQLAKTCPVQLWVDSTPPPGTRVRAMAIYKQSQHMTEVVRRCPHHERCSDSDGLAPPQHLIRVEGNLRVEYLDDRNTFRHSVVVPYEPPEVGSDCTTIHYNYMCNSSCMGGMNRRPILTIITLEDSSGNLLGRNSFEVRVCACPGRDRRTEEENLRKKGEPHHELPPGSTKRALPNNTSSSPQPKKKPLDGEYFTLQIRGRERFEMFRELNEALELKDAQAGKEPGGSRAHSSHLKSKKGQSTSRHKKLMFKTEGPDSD

In assay [1], `O=C1N=c2ccc(N=Cc3c(O)[nH]c4ccccc34)cc2=N1` returned a liver cell % of control of 79.5%. Further, the parasite % of control in assay [1] was 117% (inactive). Moreover, the percent of negative control (+Dex) in assay [2] is 86% (inactive). In addition, the z-score was -0.205 in assay [2]; -0.24 (inactive) in assay [3]; 1.12 (inactive) in assay [4]; 1.49 (inactive) in assay [7] (setting [8]); -0.0625 in assay [7] (setting [9]). In assay [5], the EGFP object count is 5.5. Also, the EGFP/DsRed ratio in assay [5] was 0.268 (inactive). The fraction signal in assay [6] was -0.0005 (inactive).

The compound `Cc1ccc(Nc2ccnc(Nc3cccc(C(N)=O)c3)n2)cc1O` registered a liver cell % of control in assay [1] of 103%. Also, in assay [1], the parasite % of control is 259% (inactive). For the same compound, in assay [2], the percent of negative control (+Dex) is 106% (inactive). Further, the z-score in assay [2] was 1.52; in assay [3], -0.32 (inactive); in assay [4], -1.32 (inactive); in assay [7] (setting [8]), -0.195 (inactive); in assay [7] (setting [9]), 0.472. Besides, the EGFP object count in assay [5] is 3. For the same compound, the EGFP/DsRed ratio in assay [5] was 0.0254 (inactive). The fraction signal in assay [6] is -0.008 (inactive).

`CCN(CC)Cc1ccc(Nc2nccc(-c3cnn4ncccc34)n2)cc1`: the liver cell % of control in assay [1] was determined as 52.3%. Further, the parasite % of control in assay [1] is 12.5% (active). The percent of negative control (+Dex) in assay [2] was 3% (active). Also, the z-score in assay [2] was -9.2; in assay [3], -0.59 (inactive); in assay [4], -2.04 (inactive); in assay [7] (setting [8]) it was 0.539 (inactive); in assay [7] (setting [9]), 1.65. The EGFP object count in assay [5] amounted to 3. The EGFP/DsRed ratio in assay [5] was 0.0517 (inactive). Moreover, in assay [6], the fraction signal was 0.0075 (inactive).

In assay [1], `CCn1c(-c2nonc2N)nc2cncc(C(=O)N3CCNCC3)c21` came in with a liver cell % of control of 101%. In assay [1], the parasite % of control is 140% (inactive). Besides, the percent of negative control (+Dex) in assay [2] was 111% (inactive). Further, the z-score in assay [2] was 0.555; in assay [3], -0.355 (inactive); in assay [4], 0.864 (inactive); in assay [7] (setting [8]) it was -0.623 (inactive); in assay [7] (setting [9]) it was 0.0786. Further, the EGFP object count in assay [5] was 8. For the same compound, the EGFP/DsRed ratio in assay [5] is 0.129 (inactive). In addition, the fraction signal in assay [6] is -0.005 (inactive).

In the case of `COc1cc(/C=N/Nc2ncnc3[nH]ncc23)ccc1O`, the liver cell % of control in assay [1] is 81.7%. Moreover, the parasite % of control in assay [1] was 96.9% (inactive). In addition, the percent of negative control (+Dex) in assay [2] is 87.5% (inactive). Besides, the z-score in assay [2] is -0.055; in assay [3], 0.42 (inactive); in assay [4], -0.354 (inactive); in assay [7] (setting [8]), 0.451 (inactive); in assay [7] (setting [9]), -0.093. Moreover, the EGFP object count in assay [5] came out at 2.5. Besides, the EGFP/DsRed ratio in assay [5] is 0.119 (inactive). Moreover, in assay [6], the fraction signal is 0.001 (inactive).

The compound `N#Cc1cccc(Nc2nccc(-c3cnn4ncccc34)n2)c1` had a liver cell % of control in assay [1] of 128%. Moreover, the parasite % of control in assay [1] was 19.1% (inactive). In assay [2], the percent of negative control (+Dex) is 2% (active). Besides, the z-score in assay [2] is -9.25; in assay [3], 0.415 (inactive); in assay [4] it was -1.79 (inactive); in assay [7] (setting [8]), 0.321 (inactive); in assay [7] (setting [9]), 1.44. Moreover, the EGFP object count in assay [5] was 1. Further, in assay [5], the EGFP/DsRed ratio is 0.00226 (inactive). For the same compound, in assay [6], the fraction signal was -0.013 (inactive).

Compound `CCOc1ccc2c(-c3ccnc(Nc4cc(OC)cc(C(F)(F)F)c4)n3)cnn2n1` had a liver cell % of control in assay [1] of 65.9%. The parasite % of control in assay [1] was 254% (inactive). The percent of negative control (+Dex) in assay [2] is 86.5% (inactive). Besides, the z-score in assay [2] is 1.62; in assay [3] it was -0.445 (inactive); in assay [4] it was 0.258 (inactive); in assay [7] (setting [8]), 0.655 (inactive); in assay [7] (setting [9]) it was -0.17. The EGFP object count in assay [5] is 6. Besides, the EGFP/DsRed ratio in assay [5] was 0.102 (inactive). Further, the fraction signal in assay [6] is -0.001 (inactive).

The compound `O=C1Nc2ccccc2/C1=C1\CCc2cc(O)ccc21` displayed a liver cell % of control in assay [1] of 77.7%. Moreover, the parasite % of control in assay [1] was 108% (inactive). Besides, in assay [2], the percent of negative control (+Dex) is 114% (inactive). The z-score is 1.81 in assay [2]; -1.72 (inactive) in assay [3]; 3.73 (inactive) in assay [4]; -0.0823 (inactive) in assay [7] (setting [8]); -0.0427 in assay [7] (setting [9]). The EGFP object count in assay [5] is 8.5. Further, the EGFP/DsRed ratio in assay [5] was 0.108 (inactive). In addition, in assay [6], the fraction signal is -0.013 (inactive).

Consider `Cc1ccc(C(=O)NC2CCC2)cc1-c1ccc(C(=O)NCC2CC2)cc1`, for which the liver cell % of control in assay [1] amounted to 104%. Also, the parasite % of control in assay [1] is 116% (inactive). In addition, the percent of negative control (+Dex) in assay [2] was 98.5% (inactive). Besides, the z-score in assay [2] is 1.36; in assay [3], 0.425 (inactive); in assay [4] it was -0.285 (inactive); in assay [7] (setting [8]), -0.173 (inactive); in assay [7] (setting [9]), -0.404. Also, in assay [5], the EGFP object count was found to be 2. The EGFP/DsRed ratio in assay [5] is 0.0763 (inactive). The fraction signal in assay [6] is -0.002 (inactive).

`c1ccc(COc2ccc(Nc3ncnc4ccc(-c5ccco5)cc34)cc2)cc1` returned a liver cell % of control in assay [1] of 99%. Further, in assay [1], the parasite % of control is 71.7% (inactive). Besides, the percent of negative control (+Dex) in assay [2] is 106% (inactive). In addition, the z-score was 1.01 in assay [2]; 0.34 (inactive) in assay [3]; -1.14 (inactive) in assay [4]; -0.351 (inactive) in assay [7] (setting [8]); -0.356 in assay [7] (setting [9]). In addition, in assay [5], the EGFP object count came out at 3. Also, the EGFP/DsRed ratio in assay [5] was 0.073 (inactive). The fraction signal in assay [6] was 0.006 (inactive).

Compound `COC(=O)c1sc(-n2cnc3cc(OC)c(OC)cc32)cc1OCc1ccccc1C(F)(F)F` showed a liver cell % of control in assay [1] of 103%. In addition, the parasite % of control in assay [1] is 126% (inactive). In addition, the percent of negative control (+Dex) in assay [2] is 86% (inactive). Also, the z-score in assay [2] was 0.12; in assay [3], 0.885 (inactive); in assay [4] it was 0.445 (inactive); in assay [7] (setting [8]) it was -0.644 (inactive); in assay [7] (setting [9]), 0.293. Moreover, the EGFP object count in assay [5] is 4.5. In addition, the EGFP/DsRed ratio in assay [5] was 0.108 (inactive). In assay [6], the fraction signal is -0.003 (inactive).

For the compound `CN(c1ccc(NC(=O)Nc2ccc(OC(F)(F)F)cc2)cc1)c1ccnc(Nc2cccc(S(N)(=O)=O)c2)n1`, in assay [1], the liver cell % of control was determined as 58.3%. Besides, the parasite % of control in assay [1] was 13.1% (inactive). Further, in assay [2], the percent of negative control (+Dex) was 81.5% (inactive). Moreover, the z-score is -0.645 in assay [2]; 1.04 (inactive) in assay [3]; -1.34 (inactive) in assay [4]; -1.15 (inactive) in assay [7] (setting [8]); 0.249 in assay [7] (setting [9]). Further, the EGFP object count in assay [5] was found to be 7.5. In assay [5], the EGFP/DsRed ratio was 0.0983 (inactive). Also, the fraction signal in assay [6] was -0.001 (inactive).

In assay [1], `CS(=O)(=O)CCNCc1ccc(-c2ccc3ncnc(Nc4ccc(OCc5cccc(F)c5)c(C(F)(F)F)c4)c3c2)o1` gave a liver cell % of control of 105%. In addition, the parasite % of control in assay [1] is 99.7% (inactive). Further, in assay [2], the percent of negative control (+Dex) is 106% (inactive). For the same compound, the z-score in assay [2] was 1.84; in assay [3], 0.48 (inactive); in assay [4], -0.873 (inactive); in assay [7] (setting [8]), -0.506 (inactive); in assay [7] (setting [9]), -0.463. Moreover, the EGFP object count in assay [5] turned out to be 1. Further, the EGFP/DsRed ratio in assay [5] is 0.00783 (inactive). In addition, the fraction signal in assay [6] is -0.0125 (inactive).

Consider `Cc1ccc(NC(=O)c2ccoc2)cc1-c1ccc(C(=O)NCC2CC2)cc1`, for which the liver cell % of control in assay [1] was 104%. In addition, the parasite % of control in assay [1] is 120% (inactive). Moreover, the percent of negative control (+Dex) in assay [2] was 99.5% (inactive). The z-score in assay [2] is 0.73; in assay [3], 0.02 (inactive); in assay [4], -0.057 (inactive); in assay [7] (setting [8]), -1.06 (inactive); in assay [7] (setting [9]), -0.276. Moreover, in assay [5], the EGFP object count stood at 2. In addition, the EGFP/DsRed ratio in assay [5] is 0.0344 (inactive). Besides, in assay [6], the fraction signal is -0.016 (inactive).
